From PubChem BioAssay
APOBEC3G inh: blocks human APOBEC3G single-stranded DNA deamination; Q9HC16; recombinant A3G, ssDNA deamination FAM/TAMRA fluorescence; inhibition, % at 20 µM; 330,000 compounds, 0.28% hits; AID 493012;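 active = inhibition of at least 40% at 20 µM, with no more than 30% in the related APOBEC3A deaminase screen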
Target sequence (Q9HC16 whole entry, looked up): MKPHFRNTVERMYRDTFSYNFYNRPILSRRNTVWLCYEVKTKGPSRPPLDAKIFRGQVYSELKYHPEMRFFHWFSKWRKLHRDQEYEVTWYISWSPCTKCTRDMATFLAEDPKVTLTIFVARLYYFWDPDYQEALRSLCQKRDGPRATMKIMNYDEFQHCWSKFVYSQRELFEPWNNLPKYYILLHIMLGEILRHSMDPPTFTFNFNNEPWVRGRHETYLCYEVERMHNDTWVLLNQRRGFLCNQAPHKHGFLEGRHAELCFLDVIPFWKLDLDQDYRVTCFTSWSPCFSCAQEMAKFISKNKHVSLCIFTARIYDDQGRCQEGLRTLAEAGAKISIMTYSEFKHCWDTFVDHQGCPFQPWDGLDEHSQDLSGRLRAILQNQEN
NALP1 inh: blocks the NALP1 inflammasome reconstituted in yeast | S. cerevisiae NALP1/ASC/caspase-1 growth, X-gal OD620, 72 h | inhibition, % at 10 µM | 280,000 compounds, 0.61% hits; in the data active = inhibition mostly above about 24%, no sharp cut-off; inactive = mostly below about 32%
PolyA inhibitor: inhibitors of polyadenylation in S. cerevisiae. S. cerevisiae SKY197-pL101 polyadenylation reporter, beta-gal luminescence; efflux-impaired pdr1/pdr3 knockout yeast; score 100 = 6 SD above DMSO. activity score, % at 12 µM. 300,000 compounds, 0.02% hits. AID 1875;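 active = lowest replicate activity score at least 50, where 100 means six control SD above control mean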;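 note: yeast exposed to compound for 9 h at 30 °C; higher score means more reporter readthrough which indicates perturbed polyadenylation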
A3A deaminase: inhibitors of human APOBEC3A DNA deaminase; 330,000 compounds, 0.41% hits; recombinant A3A, FAM/TAMRA ssDNA deamination fluorescence; AID 493011; inhibition, % at 20 µM;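 active = at least 40% inhibition at 20 µM here, with at most 30% in a related deaminase screen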
Target sequence (P31941 whole entry, looked up): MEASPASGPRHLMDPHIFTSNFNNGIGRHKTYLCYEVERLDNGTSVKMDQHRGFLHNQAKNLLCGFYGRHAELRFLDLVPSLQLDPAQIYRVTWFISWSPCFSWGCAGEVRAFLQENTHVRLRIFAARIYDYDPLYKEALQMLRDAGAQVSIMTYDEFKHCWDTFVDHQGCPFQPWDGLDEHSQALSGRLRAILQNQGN
A number is an active result; 0 = inactive; - = not tested or not shown; ! = not confirmed by another sample. In the library only some 1.2% were active in any assay of this set; here they are far more common.

SMILES	APOBEC3G inh	NALP1 inh	PolyA inhibitor	A3A deaminase
O=C(CC1C(=O)NCCN1Cc1ccc(Cl)c(F)c1)NC1CCC1 (stereo not given)	0	0	0	0
CC1CCCCN1C(=O)COc1ccc(S(=O)(=O)N2CCCC2)cc1[N+](=O)[O-] (stereo not given)	0	-	-	0
O=[N+]([O-])c1cnccc1Nc1ccccc1	0	33	0	0
Cc1ccc(C(=O)O/N=C/c2c(N3CCOCC3)n(C)c3ccccc23)cc1	0	0	0	0
Cc1ccccc1OCc1csc(N)n1	0	45	0	0
OC(CNCCc1ccccc1)COc1ccc(OCC(O)CNCCc2ccccc2)cc1 (stereo not given)	0	0	0	0
COc1ccc(N2CCN(CCC(O)c3ccc4ccccc4c3)CC2)cc1 (stereo not given)	0	40	0	0
C(=N\Nc1nncc2ccccc12)/c1ccccn1	0	37	0	0
O=c1ccc2ccc(OCc3ccccc3)cc2o1	0	0	0	0
CC1(C)SC[C@H](C(=O)Nc2cccc(Cl)c2)N1C=O	0	37	0	0
CC1CCC(=NNC(=O)c2ccccc2-n2cccc2)CC1 (stereo not given)	0	-	0	0
CC(C)(C)C1CCC(OC(=O)CN2CCOCC2)CC1 (stereo not given)	0	0	0	0
CSCCC(NS(=O)(=O)c1ccc(C)cc1)C(=O)NNC(=O)c1csc(N2CCOCC2)n1 (stereo not given)	0	0	0	0
O=[N+]([O-])c1cc(-c2csc(NC(CO)c3nc4ccccc4n3CCOCCO)n2)ccc1Cl (stereo not given)	0	-	0	0
COc1ccc(Cl)cc1S(=O)(=O)N(C)CC(=O)N1CCOCC1	0	0	0	0
CCN1/C(=C/c2ccc3cc(C)ccc3[n+]2CC)Sc2cc(C)ccc21	-	35	-	-
C[N+]1(CC#CC(O)(c2ccccc2)c2ccccc2)CCCC1	0	0	0	0
CN(CCCCCC(=O)/C=N/O)Cc1ccccc1	0	0	0	0
CCOC(=O)c1[nH]c(C)c(CCC(=O)O)c1C	0	41!	0	0
CCCCN1/C(=C/c2ccc3ccccc3[n+]2CC)Sc2ccccc21	0	0	0	0
COc1ccc(S(=O)(=O)N2CCOCC2)cc1NC(=O)CN1C(=O)NC2(CCCC2)C1=O	0	-	-	0
Nc1c2c(nc3ccc(Br)cc13)N(Cc1ccccc1)CC2	0	56	0	0
O=C(O)CNC(=O)c1ccc(Oc2c(F)c(F)c(Oc3ccc(C(=O)NCC(=O)O)cc3)c(F)c2F)cc1	0	0	0	0
COCC[N+]1(C)CCCCC1	0	0	0	0
C/C=C(/C)C(=O)Nc1cccc(C2=NOC3(C2)C[C@@H](C(N)=O)N(C(=O)[C@H]2CCC(=O)N2)C3)c1 (stereo not given in full)	0	-	0	0
SMILES	APOBEC3G inh	NALP1 inh	PolyA inhibitor	A3A deaminase
Cc1ccccc1CC(=O)NCc1cccnc1	0	0	0	0
CN(CC(=O)Nc1cccc(F)c1)C(=O)CNC(=O)Cc1cccc2ccccc12	0	-	-	0
Cc1ccc(C)c(NC(=O)CCN2CC(C)CC(C)C2)c1 (stereo not given)	0	38	0	0
Cc1cc(C)c(S(=O)(=O)NCCc2ccncc2)c(C)c1	0	0	0	0
COC(=O)Cn1nc(-c2ccccc2)c2ccccc21	0	103	0	0
O=C(O)CCn1c(-c2ccccc2)cc2ccccc21	0	34	0	0
COc1cccc(C(=O)O/N=C(\N)Cc2ccc(Cl)cc2)c1	0	77	0	0
CCOC(=O)/C=C1\Nc2ccccc2OC1=O	0	47	0	0
Cc1ccc(C)c(C(=O)COC(=O)c2ccc(C)c(S(=O)(=O)N3CCOCC3)c2)c1	0	-	-	0
CCOC(=O)c1ccc(NC(=O)COc2ccc(S(=O)(=O)NC(C)CC)cc2)cc1 (stereo not given)	0	28	0	0
CCN(CC)c1ccc(/C=C2/SC(=O)N(C(C)C)C2=O)o1	-	58	0	-
CCCN1CCN(CCCNC(=O)c2cc3c(=O)[nH]c4ccccc4c3s2)CC1	0	25	0	0
O=C1C=C(c2ccccc2)OC(=O)C1C(=O)c1ccccc1 (stereo not given)	0	0	121	0
CCOC(=O)C(=O)NNc1ccc(Cl)cc1	0	50	0	0
COc1cc(C(N)=O)cc(Cl)c1OC	0	0	0	0
CC1Cc2ccccc2N1C(=O)CSc1nncs1 (stereo not given)	0	-	-	0
Cc1cc(-c2nnc(SCC(=O)Nc3ccccc3C(F)(F)F)o2)c(C)n1-c1ccccc1	0	44	0	0
CN(C)S(=O)(=O)N(CC(=O)N1CCN(Cc2ccccc2)CC1)c1ccccc1	0	-	0	0
Cc1ccc(C)c(NC(=O)CCN2CCC(C)CC2)c1	0	0	0	0
COc1ccc(S(=O)(=O)C(C#N)c2nc3ccccc3nc2N2CCCCC2)cc1 (stereo not given)	41	0	0	0
O=C(NCCN1CCN(c2ccccc2)CC1)c1ccc(NC(=O)C2CCCO2)cc1 (stereo not given)	0	42	0	0
COc1ccc(CN(CC(=O)NC2CCCC2)C(=O)CCC(=O)Nc2nccs2)cc1	0	0	0	0
Cc1onc(-c2ccccc2Cl)c1C(=O)N1C=CC(C(F)(F)Cl)=NCC1	0	0	0	0
Cc1ccc(C(=O)ONc2ccc(N=O)cc2)cc1	0	0	0	0
O=c1c2sc(-c3ccccc3)cc2nc2n1CCC2	0	0	113	0
SMILES	APOBEC3G inh	NALP1 inh	PolyA inhibitor	A3A deaminase
COc1ccc(Nc2ccc3c(c2)=NC2(CCCCC2)[N+]=3[O-])cc1	0	40	0	0
O=C(NCc1ccccc1)c1ccc(OC2CSC2)cc1	0	35	0	0
Fc1cccc(/C=N/Nc2nncc3ccccc23)c1	0	0	0	0
c1cn2cc(CSC3CCCCC3)nc2s1	0	36	0	0
O=C(Nc1ccc(C2=NCCN2)cc1)c1ccc(C(=O)Nc2ccc(C3=NCCN3)cc2)c([N+](=O)[O-])c1	0	35	0	0
Cc1cc(=O)[nH]c(SCCCOc2ccc(F)cc2)n1	0	41	0	0
C=CCn1c(C(c2ccccc2)c2ccccc2)n[nH]c1=S	0	0	0	0
COc1ccc(OCc2cc(C(=O)N3CCN(CC4CC4)CC3)no2)c(Cl)c1	0	28	0	0
O=C(CCCn1c(=O)[nH]c2ccsc2c1=O)NCc1cccs1	0	21	0	0
C=CCOc1ccc(/C=C/C(=O)OCC(=O)N(C)C2CCS(=O)(=O)C2)cc1 (stereo not given)	0	0	0	0
CC(=O)c1cccc(NC(=S)NC(=O)c2ccc(C)cc2Cl)c1	0	37	0	0
Cc1c(NC(=O)C(C)Sc2n[nH]c(N)n2)c(=O)n(-c2ccccc2)n1C (stereo not given)	0	38	0	0
Cc1cc(Nc2ccccc2)nc2cc(O)ccc12	0	52	0	0
CNc1cc(CSC)nc(SCc2ccc(Cl)cc2Cl)n1	0	33	0	0
Cc1ccc(S(=O)(=O)N2CCN(S(=O)(=O)N3CCOCC3)CC2)cc1C	0	0	0	0
Cn1c(SCC(=O)N2CCOCC2)nnc1-c1ccncc1	0	0	0	0
C=C(C)Cn1c(CCn2c3ccccc3c3ccccc32)n[nH]c1=S	0	0	0	0
